# Measured values as given in PubChem BioAssay (NCATS).
# Records with an inconclusive call do not appear. Entries that show only a call come without a potency. Values without a mark were called inactive. Active and inactive are the calls of the source. Calls follow the shape of the dose curve; as a rule, active = well fitted curve in the direction sought with a large enough effect; inconclusive = small, poorly fitted or top-dose-only effect, or another doubt; inactive = no such curve, though single readings can be large; an effect the other way counts as inactive or inconclusive.
# Assays:
# [1] = target: Aldehyde dehydrogenase, mitochondrial (Homo sapiens) (UniProt P05091); assay: qHTS for Inhibitors of the Aldehyde Dehydrogenase Family (ALDH2) Primary screen (AID 2061308); also: nearly all actives have a fitted effect of over 55% in size
# [2] = target: Retinaldehyde dehydrogenase 3 (Homo sapiens) (UniProt P47895); assay: qHTS for Inhibitors of the Aldehyde Dehydrogenase Family (ALDH1A3) Primary screen (AID 2061315)
# [3] = BET inhibitor-based combinations targeting novel dependencies in MECOM-rearranged (r) AML: OCI-AML3 cell line (AID 2202232); conditions: Potency: OCI-AML3 viability; also: nearly all actives have a fitted effect of over 35% in size; also: potency is read from the fitted curve at half-maximal effect
# Procedure, shortened: (§1)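 Viability of cells (500 per well) is scored by luminescent CellTiter-Glo at 48 hr post-dosing. Eleven-point titrations are normalized to DMSO and empty controls and reduced to AUC values.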
# [4] = BET inhibitor-based combinations targeting novel dependencies in MECOM-rearranged (r) AML: MV-4-11 cell line (AID 2202233); also: potency is read from the fitted curve at half-maximal effect; nearly all actives have a fitted effect of over 45% in size
# Procedure, shortened: (§2)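 Using pin-tool transfer, drugs were added in 11 doses to cells (500/well), incubated 48 hr, and assessed with CellTiter-Glo. Z-AUC is a mean-centring transformation applied separately to each screened line.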
# [5] = BET inhibitor-based combinations targeting novel dependencies in MECOM-rearranged (r) AML: HNT-34 cell line (AID 2202234); also: nearly all actives have a fitted effect of over 35% in size; also: potency is read from the fitted curve at half-maximal effect
# Procedure, shortened: as §2
# [6] = BET inhibitor-based combinations targeting novel dependencies in MECOM-rearranged (r) AML: SET-2 cell line (AID 2202231); conditions: SET-2 AML cells viability, CellTiter-Glo luminescence, 48 h; viability: active compounds read low, concentration not given here; also: nearly all actives have a fitted effect of over 35% in size; also: potency is read from the fitted curve at half-maximal effect
# Procedure, shortened: as §1
# [7] = BET inhibitor-based combinations targeting novel dependencies in MECOM-rearranged (r) AML: UCSD-AML1 cell line (AID 2202235); also: nearly all actives have a fitted effect of over 40% in size; also: potency is read from the fitted curve at half-maximal effect
# Procedure, shortened: as §2
# [8] = BET inhibitor-based combinations targeting novel dependencies in MECOM-rearranged (r) AML: AML-191 cell line (AID 2202236; also: nearly all actives have a fitted effect of over 35% in size; also: potency is read from the fitted curve at half-maximal effect)
# Procedure, shortened: as §1
# [9] = BET inhibitor-based combinations targeting novel dependencies in MECOM-rearranged (r) AML: AML-194 cell line (AID 2202237; also: nearly all actives have a fitted effect of over 40% in size; also: potency is read from the fitted curve at half-maximal effect)
# Procedure, shortened: as §1
SMILES,Potency [1],Potency [2],Potency [3],Potency [4],Potency [5],viability [6] [%],Potency [7],Potency [8],Potency [9],Potency [6]
C=CC(=O)N1CCC[C@@H](n2nc(-c3ccc(Oc4ccccc4)cc3)c3c(N)ncnc32)C1,inactive,inactive,inactive,2.95 µM (active),5.9 µM (active),,,,,
O=C(O)C1=CO[C@@H](O[C@@H]2O[C@H](CO)[C@@H](O)[C@H](O)[C@H]2O)[C@@H]2C(CO)=CC[C@H]12,inactive,inactive,,,inactive,118,inactive,inactive,inactive,
O=C(C1CC1)N1CC[C@@H](Cn2c(-c3ccc(-c4ccc5occc5c4)cc3)nc3cnccc32)C1,inactive,inactive,,20.9 µM (active),26.3 µM (active),,,,,
O=C(O)c1ccc(CN2CCC(CN[C@@H]3C[C@H]3c3ccccc3)CC2)cc1,inactive,inactive,,,inactive,,,inactive,inactive,0.186 µM (active)
CCN1CCN(Cc2ccc(NC(=O)c3ccc(C)c(/C=C/c4cnc5[nH]ccc5c4OC)c3)cc2C(F)(F)F)CC1,inactive,inactive,5.25 µM (active),0.186 µM (active),0.209 µM (active),,2.95 µM (active),2.95 µM (active),2.95 µM (active),
COc1cc2nc(-c3ccc(N4CCN(C)CC4)cc3)nc(NCCN3CCOCC3)c2cc1OC,inactive,inactive,,2.35 µM (active),10.5 µM (active),,4.68 µM (active),9.34 µM (active),13.2 µM (active),
CCN1CCN(Cc2ccc(NC(=O)Nc3ccc(Oc4cc(NC)ncn4)cc3)cc2C(F)(F)F)CC1,inactive,inactive,,0.0023 µM (active),,,,,,
C[C@@H]1CC(=O)Nc2cccc(-c3cnn(C(C)(C)C)c3)c2N1,inactive,inactive,18.6 µM (active),16.6 µM (active),,,14.8 µM (active),16.6 µM (active),,
Cn1c(NC[C@@H](N)Cc2ccccc2)nc(-c2ccncc2)c(-c2ccc3ccccc3c2)c1=O,inactive,inactive,20.9 µM (active),20.9 µM (active),26.3 µM (active),,,,26.3 µM (active),
O=C(NCc1ccccc1)c1csc(Nc2ccncn2)n1,inactive,inactive,10.5 µM (active),9.34 µM (active),10.5 µM (active),,18.6 µM (active),18.6 µM (active),18.6 µM (active),
C[C@H](CN(C)C)Oc1nc(Nc2cc3cccc(Cl)c3cn2)cnc1C#N,inactive,inactive,4.68 µM (active),1.86 µM (active),,,,,,
CC(=O)O[C@H]1C(=O)[C@@]2(C)C([C@H](OC(=O)c3ccccc3)[C@]3(O)C[C@H](OC(=O)[C@H](O)[C@@H](NC(=O)c4ccccc4)c4ccccc4)C(C)=C1C3(C)C)[C@]1(OC(C)=O)CO[C@@H]1C[C@@H]2O (some centres undefined),inactive,inactive,0.0059 µM (active),,0.0042 µM (active),,,0.0209 µM (active),,0.148 µM (active)
C[C@@H]1CCN(C(=O)CC#N)C[C@@H]1N(C)c1ncnc2[nH]ccc12,inactive,inactive,,,,,0.059 µM (active),,,1.48 µM (active)
Cc1onc(-c2ccc(F)cc2)c1COc1ccc(C(=O)N2CCS(=O)(=O)CC2)cn1,inactive,inactive,inactive,,inactive,112,inactive,inactive,inactive,
CCn1c(N)c(C(=O)NC)c(=O)c2ccc(C#CC(C)(O)COC)nc21 (centres undefined),inactive,inactive,,5.25 µM (active),,91.1,inactive,23.5 µM (active),inactive,
COc1cc2c(cc1OC(C)C)[C@H](c1ccc(Cl)cc1)N(c1ccc(N(C)CC3CCC(N4CCN(C)C(=O)C4)CC3)cc1)C(=O)C2 (some centres undefined),inactive,inactive,11.8 µM (active),2.35 µM (active),3.72 µM (active),,4.68 µM (active),5.9 µM (active),10.5 µM (active),
C[C@@H]1CCNC(=O)c2cc3ccc(C(=O)Nc4nc5ccccc5n4CCCN(C)C)cc3n21,inactive,inactive,6.61 µM (active),0.59 µM (active),16.6 µM (active),,,,,
CNS(=O)(=O)c1ccc2c(c1)/C(=C/c1[nH]c3c(c1CCCN1CCN(C)CC1)CCCC3)C(=O)N2,inactive,inactive,,,20.9 µM (active),,,14.8 µM (active),13.2 µM (active),18.6 µM (active)
CNCc1ccc(-c2cc(-c3nc(-c4ccc(S(=O)(=O)C(C)C)cc4)cnc3N)on2)cc1,inactive,inactive,inactive,,,,0.742 µM (active),,,
CN(C)Cc1ccc(-c2nc3cccc4c3n2CCNC4=O)cc1,inactive,inactive,inactive,,18.6 µM (active),,,,23.5 µM (active),
O=C(Nc1cccnc1)c1cc(-c2ccnc(F)c2)ccc1OCc1ccccc1,inactive,inactive,,3.72 µM (active),,121,inactive,inactive,inactive,
